Measurements from the supplement of paper PMC13380429.

What was measured:
[1] = test system: Vero E6 infected with SARS-CoV-2; assay: morphology score (similarity to uninfected cells); higher = more like uninfected cells; settings: 24 h
[2] = test system: Vero E6 infected with SARS-CoV-2; assay: SARS-CoV-2 infection rate relative to infected DMSO; higher = more infection, active = 60 or less; settings: 24 h

Structure (SMILES)	morphology score [1]	SARS-CoV-2 infection rate [2]
COC(=O)C1=C(C)NC(C)=C(C(=O)NCCCN2CCC(c3ccccc3)(c3ccccc3)CC2)C1c1ccc([N+](=O)[O-])cc1 (configuration not stated) (0.833333 µM)	0.212	98.5% (inactive)
CCCNC(C)C(=O)Nc1c(C)csc1C(=O)OC (configuration not stated) [articaine] (10 µM)	0.0926	98% (inactive)
C[n+]1c2cc(N)ccc2cc2ccc(N)cc21.Nc1ccc2cc3ccc(N)cc3nc2c1 [acriflavine] (0.833333 µM)	0.32	108% (inactive)
O=C(O)c1nn(Cc2ccc(Cl)cc2Cl)c2ccccc12 [lonidamine] (10 µM)	0.0313	110% (inactive)
C[C@H]1CO[C@@H]2Cn3cc(C(=O)NCc4ccc(F)cc4F)c(=O)c(O)c3C(=O)N12 (10 µM)	-0.00851	108% (inactive)
CN(C)CC/C=C1/c2ccccc2COc2ccccc21 [doxepin] (10 µM)	0.0537	105% (inactive)
Cc1ncc(OC[C@@]2(c3cccc(F)c3)C[C@H]2C(=O)Nc2ccc(F)cn2)c(C)n1 [lemborexant] (10 µM)	0.0108	112% (inactive)
CCCN1C[C@H](CSC)C[C@@H]2c3cccc4[nH]cc(c34)C[C@H]21 [pergolide] (10 µM)	0.343	78% (inactive)
c1ccc2c(-c3cnn4cc(-c5ccc(N6CCNCC6)cc5)cnc34)ccnc2c1 (10 µM)	-0.0877	108% (inactive)
Cc1ccc(S(=O)(=O)/C=C/C#N)cc1 (0.833333 µM)	0.173	112% (inactive)
COc1cc2nccc(Oc3ccc(NC(=O)Nc4ccc(F)cc4F)c(F)c3)c2cc1OC (10 µM)	0.12	111% (inactive)
